IL-1B inflam inh – inflammasome signaling inhibition, IL-1 beta readout; THP-1 LPS/ATP IL-1B secretion, AlphaLISA, 16 h; active compounds read low; activity change, % at 57.5 µM; AID 743279; 4.7% of 360,000 active; in the data active means activity change below about -50%; inconclusive means mostly about -30% to -49%
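THP-1 cells pretreated 1 hr with compounds (up to 57.5 uM final), then stimulated with LPS (250 ng/mL final) plus ATP (1.25 mM final); secreted IL-1B measured by AlphaLISA after 16 hr, decreased signal indicating inhibition.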
DT40 TDP1 no CPT – qHTS for Inhibitors of human tyrosyl-DNA phosphodiesterase 1 (TDP1): qHTS in cells in absence of CPT | Potency, µM (doses to about 46.2 µM), without a hit: at the highest dose activity change, negative = growth inhibition, actives largely listed as inhibitors | 15% of 420,000 active | DT40 Tdp1-/- hTDP1 cells, no CPT, ATP luminescence, 48 h; further: potency means the concentration at half of the fitted maximal effect; nearly all actives have a fitted effect of over 55% in size
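Luminescent ATP content (CellTiter-Glo) served as the growth readout. Knockout chicken DT40 cells expressing human TDP1 were exposed to compounds without camptothecin for a minimum 48 hr at 37 °C.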
CtBP-E1A inh – inhibitors of CtBP/E1A interaction; AlphaScreen GST-E1A/His-CtBP binding, 1536-well; active compounds read low; activity change, % (concentration not given with the values); 0.49% of 340,000 active; AID 651724; in the data active means activity change below about -65%; inconclusive means mostly about -30% to -63%
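Protein mix (5X: 125 nM each GST-E1A, His-CtBP) was incubated with pinned compound 2 h at 37 deg C in dark, in 50 mM Tris pH 8.0 buffer with 300 mM NaCl. Glutathione donor and nickel acceptor beads followed; AlphaScreen signal read after 1 h.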
Six1-Eya2 inh – inhibitors of human Six1/Eya2 interaction; 0.56% of 360,000 active; AlphaScreen GST-Six1/His-Eya2 binding, biochemical; active compounds read low; activity change, % (no concentration beside the values); Q15475+O00167; in the data active means activity change below about -65%; inconclusive means mostly about -30% to -63%
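GST-Six1 + His-Eya2 (5X stock: 250/500 nM); Tris pH 8.0, 300 mM NaCl, 0.05% BSA, 0.02% Tween 20; GSH donor/Ni acceptor beads; 1 h 37 °C dark; AlphaScreen readout.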
TDP1 block – TDP1 (human) enzyme inhibition. 0.28% of 350,000 active. recombinant TDP1, AlphaScreen DNA substrate cleavage. Q9NUW8. Potency, µM (doses to about 130 µM), for inactives: top-dose activity change, negative = inhibition, most hits filed as inhibitors; further: potency means the concentration at half of the fitted maximal effect; nearly all actives have a fitted effect of over 40% in size
Target sequence (Q9NUW8 whole entry, looked up): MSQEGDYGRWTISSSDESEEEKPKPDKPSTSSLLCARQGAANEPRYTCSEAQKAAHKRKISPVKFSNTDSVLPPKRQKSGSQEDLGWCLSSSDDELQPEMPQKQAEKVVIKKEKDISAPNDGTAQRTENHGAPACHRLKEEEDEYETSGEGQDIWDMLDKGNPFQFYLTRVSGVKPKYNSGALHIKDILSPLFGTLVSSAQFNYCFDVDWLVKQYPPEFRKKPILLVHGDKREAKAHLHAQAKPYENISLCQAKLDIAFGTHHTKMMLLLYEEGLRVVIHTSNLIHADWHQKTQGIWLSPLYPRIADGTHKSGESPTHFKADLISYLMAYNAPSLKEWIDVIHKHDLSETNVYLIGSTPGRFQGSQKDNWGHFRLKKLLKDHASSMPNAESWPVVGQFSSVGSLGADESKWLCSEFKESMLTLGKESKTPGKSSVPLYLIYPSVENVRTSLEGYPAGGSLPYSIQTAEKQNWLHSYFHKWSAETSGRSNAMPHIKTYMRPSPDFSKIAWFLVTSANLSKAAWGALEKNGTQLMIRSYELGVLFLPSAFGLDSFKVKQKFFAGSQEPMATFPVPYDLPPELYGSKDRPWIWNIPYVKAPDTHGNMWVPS
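Recombinant human Tdp1 (E. coli-expressed, 1 nM final) preincubated with compounds 15 min at room temperature, then 5'-biotin/3'-phosphotyrosine-FITC DNA substrate (15 nM final) added for 5 min. AlphaScreen beads (10 ug/ml final) added 10 min; cleavage lowers signal.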
TDP1 cell CPT – growth inhibition of DT40 Tdp1-/-;hTDP1 cells with camptothecin (screen for TDP1 inhibitors); chicken DT40 Tdp1-/-;hTDP1 cells + 20 nM CPT, ATP luminescence, 48 h; Potency, µM (series often up to 46.2 µM), without a hit: at the highest dose activity change, negative = growth inhibition, hits mostly inhibitors; 12% of 420,000 active; AID 686979; further: potency means the concentration at half of the fitted maximal effect; nearly all actives have a fitted effect of over 55% in size
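Chicken DT40 Tdp1-/- cells stably complemented with human TDP1 were seeded at 400 cells/well in medium containing 20 nM camptothecin, exposed to pin-transferred compounds, and grown at 37 °C for at least 48 hr. Viability was read as ATP luminescence.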
* = called active by the depositor; i = inactive; u = inconclusive; x = no result given; [ ] = remark or other dose. The list is not random: actives were taken first. Their share in the collection is about 18%. Unless noted, the call rests on the fitted dose curve; in most records, active means well fitted curve in the direction sought with a large enough effect; inconclusive means small, poorly fitted or top-dose-only effect, or another doubt; inactive means no such curve, though single readings can be large; an effect the other way counts as inactive or inconclusive. On the % scale 0 is the no-effect control and ±100 the full control effect.

SMILES	IL-1B inflam inh	DT40 TDP1 no CPT	CtBP-E1A inh	Six1-Eya2 inh	TDP1 block	TDP1 cell CPT
CCOc1ccc2nc(NC(=O)CCn3cccc3)sc2c1	-11	-2%	2	-9	8%	-9%
COc1ccccc1OCC(=O)N(Cc1nc(-c2ccccc2)no1)C(C)C	-59*	u	5	12	4%	-18%
CCOC(=O)NC(C(Cl)(Cl)Cl)S(=O)(=O)c1ccccc1 (stereo not given)	-87*	u	8	6	11%	u
COc1cc2c(cc1OC)CN(C(=O)Nc1ccccc1Cl)CC2	x	-22%	-1	1	-3%	-28%
C[C@@H]1CN([C@@H](C)CO)S(=O)(=O)c2ccc(Br)cc2O[C@@H]1CN(C)S(=O)(=O)c1cn(C)cn1	4	-20%	2	-2	x	18%
CC(C)(C)CN1C(N)=NC[C@@H]1Cc1ccc(O)cc1	-7	-5%	-12	-24	2%	-25%
CCOC(=O)C(=O)N(C)c1c(CC)nc2c(OCc3cc(Cl)cc(Cl)c3)cccn12	-14	21µM*	-4	1	x	18µM*
CSc1nc2ccc3nc(NC(=O)c4ccc(C)cc4)sc3c2s1	-13	u	4	2	2%	4%
COc1cc(/C=C/C(=O)NC(C)(C)C)ccc1OCc1ccccc1	-13	u	-1	1	8%	u
Oc1c(CN2CCOCC2)cc2c(c1-c1c(O)c(CN3CCOCC3)cc3c1CCCC3)CCCC2	x	x	x	x	8%	x
COC(=O)/C(=C(/F)Sc1cc(C)c(O)c(C)c1)C(F)(F)F	-7	7.3µM*	-6	-2	5%	10µM*
CC(=O)Nc1ccc(C(=O)N2CCCC(c3nc(SCc4ccccn4)ncc3C)C2)cc1 (stereo not given)	x	-5%	x	x	x	17%[9.04 µM]
Cc1cccc(C)c1NC(=S)N/N=C/c1ccc(OCCC(C)C)cc1	u	7.3µM*	4	-9	8%	9.2µM*
CCOc1ccc(NS(=O)(=O)c2cc(NC(=O)CCC(=O)c3cccs3)ccc2Cl)cc1	-26	u	-20	-21	0%	29µM*
Cc1ccc(OCCn2cc(/C(N)=N/O)c3ccccc32)cc1C	0	u	-23	-3	7%	-22%
COc1ccc(C(=O)n2nc(C)cc2C)cc1OC	8	2%	-1	4	3%	-17%
CCC(C)/C(C)=N/NC(=O)c1cn(-c2ccccc2)nc1-c1ccccc1 (stereo not given)	-7	u	4	3	5%	-28%
COc1cccc(SCc2noc(C(=O)NC(C)C)c2C(=O)O)c1	24	3%	5	-1	4%	4%
COc1cc(/C=C(/C#N)C(=O)Nc2cc(C(F)(F)F)ccc2Cl)ccc1OCC(=O)Nc1cccc(C(F)(F)F)c1	4	23µM*	-6	-1	x	18µM*
C=CCc1ccc(OCC(O)CO)c(OC)c1 (stereo not given)	9	8%	13	2	0%	-1%
CCn1c(SCC(=O)Nc2nc(C)cs2)nnc1-c1ccncc1	20	4%	3	7	x	-5%
COc1ccccc1CCC(=O)Nc1ccc2c(c1)c(=O)n(C)n2Cc1ccc(F)cc1	35	5.2µM*	1	-5	x	4.6µM*
Cc1cccc(N2C(=O)C3CCC(c4ccccc4)CC3C2=O)c1 (stereo not given)	-2	1%	5	18	5%	10%
COC(=O)c1c(NC(=O)CC2SC(N)=NC2=O)sc2c1CCC(C)C2 (stereo not given)	u	u	-5	-5	3%	-8%
COc1cccc(C(=O)NNC(=O)c2ccc3ccccc3c2O)c1	51	9.2µM*	x	-6	x	u
SMILES	IL-1B inflam inh	DT40 TDP1 no CPT	CtBP-E1A inh	Six1-Eya2 inh	TDP1 block	TDP1 cell CPT
O=C(N[C@H]1CCC(=O)N([C@H](CSc2ccccc2)Cc2ccccc2)CC1)OCc1ccccc1	-22	20µM*	-5	-4	x	u
N/C(=N\O)c1cn(Cc2ccccc2Cl)c2ccccc12	-66*	u	10	-1	x	u
O=C(O)CCCN(Cc1cccc(Br)c1)S(=O)(=O)c1ccc(Br)cc1	10	13%	-1	-1	6%	-20%
Cc1c(OCC(=O)C(C)(C)C)ccc2c(-c3ccccc3)cc(=O)oc12	-64*	16µM*	-1	0	x	u
Cc1ccc(CNC(=O)c2nc(S(=O)(=O)Cc3ccc(C)cc3)ncc2Cl)cc1	x	3.3µM*	x	x	-2%	5.8µM*
Cc1ccc(CN(Cc2cccn2-c2nnc(N3CCCC3=O)s2)C(=O)Nc2ccc(F)cc2)cc1	x	u	x	x	4%	u
CCc1nc2ccc(C(=O)NCCc3ccc(OC)cc3)cc2nc1CC	-29	u	-2	-1	1%	u
CSCC[C@H](NC(=O)Cc1c(C)c2c(cc(C)c3c(C)c(C)oc32)oc1=O)C(=O)O	16	6%	x	-12	x	10%
Cc1ccc(CNc2nc(-c3ccco3)nn2S(=O)(=O)c2ccc3ccccc3c2)cc1	x	-10%	x	x	4%	-5%
CN(C(=O)c1cccc(NC(=O)Cc2cccc([N+](=O)[O-])c2)c1)C1CCCC1	x	u	-22	u	5%	18µM*
Cc1ccccc1CN1CCCC(C(=O)Nc2ccc(-c3ccn[nH]3)cc2)C1 (stereo not given)	u	u	-6	-9	1%	16µM*
Cc1cccc(S(=O)(=O)c2cn(Cc3ccccc3)c3cc(N4CCCCC4)c(F)cc3c2=O)c1	x	u	x	x	4%	u
NC(=O)C1CCN(CC(O)COCc2ccccc2Cl)CC1 (stereo not given)	7	-6%	-24	16	0%	4%
C=CC(=O)Nc1ccc(Nc2nc(NC3CCC(N(C)C)CC3)nc3c2ncn3C(C)C)cc1 (stereo not given)	-109*	0.41µM*	1	3	3%	0.33µM*
O=C(Nc1ccc(S(=O)(=O)Nc2ccccc2)cc1)C1CC1	-12	u	2	1	4%	u

Bioassay records (PubChem)
